Screening results from PubChem.
Pf growth 48h = P. falciparum growth inhibition at 48 hours (one generation) | AID 504832 | 5.9% of 310,000 active | P. falciparum luciferase growth in erythrocytes, 48 h | Potency, µM (titrated, usually from 28.7 µM), inactives show top-dose activity change, negative = inhibition, actives largely listed as inhibitors; further: potency means the concentration at half of the fitted maximal effect; on the % scale 0 is the no-effect control and ±100 the full control effect
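Parasite viability was followed by luminescence of a genomically integrated firefly luciferase. Cultures held 0.1% parasitemia at 2% hematocrit (final), incubated under 5% CO2 at 37 C.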
Pf growth 96h = P. falciparum growth inhibition at 96 hour, primary screen for plastid delayed-death inhibitors; P. falciparum luciferase reporter growth, 96 h; Potency, µM (doses to about 28.7 µM), without a hit: at the top dose activity change, negative = inhibition, hits mostly inhibitors; 6.9% of 320,000 active; AID 504834; further: potency means the concentration at half of the fitted maximal effect; on the % scale 0 is the no-effect control and ±100 the full control effect
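Two-generation exposure (96 h) targets delayed-death phenotype. Reporter parasites carrying integrated firefly luciferase, in red cells at 2% hematocrit and 0.05% parasitemia final, kept at 37 C, 5% CO2; luminescence loss indicates inhibition.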
Sm TGR inh = blocks Schistosoma mansoni thioredoxin glutathione reductase. purified TGR, DTNB reduction, TNB absorbance 405 nm. Potency, µM (top dose mostly 114 µM), for the others: at the highest dose activity change, negative = inhibition, most hits filed as inhibitors. Q962Y6. 3% of 360,000 active; further: potency means the concentration at half of the fitted maximal effect; on the % scale 0 is the no-effect control and ±100 the full control effect; nearly all actives have a fitted effect of over 60% in size
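First, TGR (20 nM dispensed) and NADPH were mixed with compound. Second, a 15 min room-temperature incubation followed. Third, further NADPH and then DTNB were added to start the reaction. Finally, TNB absorbance was monitored kinetically.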
HCMV antiviral = human cytomegalovirus inhibition; HFF cells, HCMV-luciferase reporter, 72 h; active compounds read low; activity change, negative = inhibition, % at 57.5 µM; 4.5% of 410,000 active; AID 1259415; in the data active means activity change below about -60%; inconclusive means no clear call, values can overlap the other calls; inactive means above about -39%; further: on the % scale 0 is the no-effect control and ±100 the full control effect
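Compounds were evaluated in HFFs infected with an HCMV luciferase reporter virus (MOI 1 PFU/cell). Luciferase in lysates collected 72 h post infection served as the replication measure.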
SARS PLP yeast = SARS-CoV PLP inhibition in yeast; S. cerevisiae expressing SARS-CoV PLpro, growth rescue; Potency, µM (doses to about 32.9 µM), inactives show at the top dose activity, positive = growth rescue, most hits filed as activators; 0.19% of 330,000 active; AID 485353; calls by dose curve; further: potency means the concentration at half of the fitted maximal effect; 0% is about no effect; nearly all actives have a fitted effect of over 55% in size
HCV inhibitor = inhibitors of hepatitis C virus infection. 3.4% of 340,000 active. Potency, µM (doses to about 41.8 µM), without a hit: top-dose activity change, negative = inhibition, usual class: inhibitors. Huh7.5.1 HCVcc-Cre infection, luciferase reporter, 44 h; further: potency means the concentration at half of the fitted maximal effect; on the % scale 0 is the no-effect control and ±100 the full control effect
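Compounds are dispensed onto cells plated 4 h earlier at 1,000 per well, with HCVcc-Cre virus (about 0.5 moi) added next. Following 44 h of culture, luminescent signal is measured for 15 sec after 15 min with substrate at room temperature.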
Starred values were filed as active, the others as inactive; i = inactive; ? = inconclusive; · = no result shown; [ ] = remark or other dose. In the library only some 15% were active in any assay of this set; here they are far more common. Unless noted, the call rests on the fitted dose curve; in most records, active means well fitted curve in the direction sought with a large enough effect; inconclusive means small, poorly fitted or top-dose-only effect, or another doubt; inactive means no such curve, though single readings can be large; an effect the other way counts as inactive or inconclusive.

SMILES | Pf growth 48h | Pf growth 96h | Sm TGR inh | HCMV antiviral | SARS PLP yeast | HCV inhibitor
CCOC(=O)c1c(NC(=O)COC(=O)c2ccccc2NC)sc(C(=O)N(C)C)c1C | ? | 5.2µM* | -5% | -12 | -2% | 13µM*
COc1ccccc1C1C(C#N)=C(N)Oc2cc(C)n(CCCn3ccnc3)c(=O)c21 (stereo unspecified) | -8% | · | 50µM* | 59 | 3% | 12%
O=C(CNc1cccc(S(=O)(=O)N2CCCC2)c1)Nc1cccc(Br)c1 | 5.2µM* | 4.1µM* | 1% | -29 | 2% | ?
Cc1ccc(CNC(=O)C2CCCN(c3nnc(-n4c(C)ccc4C)s3)C2)cc1 (stereo unspecified) | · | · | ? | 25 | · | ·
C=CCNc1nc(NCCN2CCOCC2)nc(OC)n1 | 12% | -61% | 2% | 28 | 2% | -6%
CCCOc1ccccc1-n1sc2c(c1=S)-c1cc(OC)cc3c1N(C(=O)C3=O)C2(C)C | · | ? | 0% | -7 | -3% | 13µM*
Cc1ccc(-c2cn3cccc(C)c3n2)cc1NS(=O)(=O)c1ccccc1 | · | · | 6% | -85* | · | ·
CC(=O)OCC=C1CCC2C3CC(C)C4=CC(=O)CCC4(C)C3C(O)CC12C (stereo unspecified) | · | · | · | -18 | · | -10%
O=C(NCC(c1cccnc1)N1CCc2ccccc21)c1ccc(F)cc1 (stereo unspecified) | · | · | -10% | -7 | · | ·
COc1ccc(F)cc1S(=O)(=O)N1CC(C)CC(C)C1 (stereo unspecified) | · | -29% | 0% | -14 | -3% | -7%
CCOC(=O)/C=C/C(=O)OCC(=O)NCc1ccccc1 | -26% | ? | 25µM* | -22 | -21% | 23%
O=C(NCCCN1CCCC1)c1cc2c(Cl)nc3ccccc3c2s1 | ? | 5.9µM* | -2% | -35 | 4% | 18µM*
CCOc1ccccc1N1CCN(CC(O)COC2CCCc3ccccc32)CC1 (stereo unspecified) | ? | ? | 2% | -16 | 2% | 11µM*
O=C(CCl)N(CCCNC(=O)C(F)(F)F)c1ccc([N+](=O)[O-])cc1 | 9.3µM* | ? | 2.8µM* | -101* | 0% | ?
O=C(Nc1cnn(Cc2ccc(Cl)cc2)c1)c1cnccn1 | -1% | 51% | -14% | -4 | 2% | 11%
CCOC(=O)Nc1ccc(OC(=O)Oc2ccc(NC(=O)OCC)cc2)cc1 | · | · | · | -22 | · | 35%
COc1ccc(-n2c(N)c(-c3nc4ccccc4n3C)sc2=S)cc1 | 0.93µM* | 28% | -19% | -7 | -2% | -16%
COc1ccc(N2CCN(S(=O)(=O)CCNC(=O)Cc3ccc(Cl)cc3)CC2)cc1 | · | · | -2% | 49 | · | ·
COc1cccc(CCN2CCC(CNS(=O)(=O)c3cc(-c4cc(C)no4)ccc3OC)CC2)c1 | 4.1µM* | 10µM* | 7% | 0 | -2% | 7.9µM*
CCN(CC)c1ccc(N=Cc2c(O)n(CCc3ccc(OC)c(OC)c3)c(=O)[nH]c2=O)cc1 | 7.4µM* | 10µM* | -2% | 31 | 8% | 16%
C=CCNc1ncnc2c1ncn2[C@H]1CN(Cc2cccc3ccccc23)C[C@@H](CO)O1 | · | · | · | -37 | · | ·
COc1ccc(-c2csc(NC(=O)c3ccc(N4C(=O)CCC4=O)cc3)n2)cc1 | 0% | 32%[1.15 µM] | 7% | -67* | 0% | -9%
CC(C)(C)OC(=O)N[C@H](C(=O)OC(C)(C)C)c1ccc2ccccc2c1 | ? | ? | -7% | -20 | -6% | 0%
COc1ccc(CCNc2oc(COc3ccc(F)cc3)nc2C#N)cc1 | ? | -20% | -14% | 0 | -3% | ?
CC1(C)CC(=O)C(C=NCCN2CCN(C3CC(=O)N(c4ccc(Cl)c(Cl)c4)C3=O)CC2)=C(O)C1 (stereo unspecified) | 15% | 2% | 25µM* | -5 | -6% | 4%
SMILES | Pf growth 48h | Pf growth 96h | Sm TGR inh | HCMV antiviral | SARS PLP yeast | HCV inhibitor
O=C(NCCCN1CCCC1=O)c1cccc(S(=O)(=O)Nc2ccc(F)cc2)c1 | ? | 13µM* | -16% | -23 | 3% | 1%
CC(CC(=O)Nc1ccc(Cl)c(S(=O)(=O)N2CCOCC2)c1)c1ccccc1 (stereo unspecified) | 12µM* | ? | 15% | -82* | -3% | 2.5µM*
COc1ccc(N(C)S(=O)(=O)c2cccc(C(=O)Nc3cccc(C(=O)NC4CC4)c3)c2)cc1 | 5.2µM* | 15µM* | 0% | -8 | -4% | 14µM*
Cc1cc2c(cc1C)N(C(=O)CSc1nncn1C)C(C)(C)c1ssc(=S)c1-2 | ? | 31% | 7% | -9 | 2% | ?
Cc1cc(C(=O)Nc2sc3c(c2C#N)CCC(C(C)(C)C)C3)no1 (stereo unspecified) | · | 10µM* | -2% | -5 | 4% | -19%
COc1cc(OC)cc(C(=O)N[C@H](C(=O)OCC(=O)Nc2ccc(F)c(F)c2F)C(C)C)c1 | 19% | 71% | 0% | 34 | -4% | -22%
CCOc1ccccc1NC(=O)C(OC(=O)c1ccccc1)c1ccccc1 (stereo unspecified) | -17% | ? | -4% | -27 | 2% | ?
CCOC(=O)c1ccc(NC(=O)CCc2nc(-c3ccc(C)cc3)no2)cc1 | ? | 3.7µM* | 0% | -30 | 0% | 8.9µM*
Cc1occc1C(=O)NCCCCNC(=O)c1ccoc1C | -12% | · | -15% | -98* | -6% | -1%
O=C(COC(=O)c1c[nH]c2ccccc12)NC1CCCCC1 | 10% | 17% | -11% | 5 | 1% | ?
NC(=O)CC(NC(=O)c1ccccc1)c1ccc(NCCc2ccc(Cl)cc2)c([N+](=O)[O-])c1 (stereo unspecified) | 13µM* | ? | 7% | -25 | 1% | ?
O=C(NCCSc1c[nH]c2ccccc12)c1ccc(Br)o1 | -6% | 2.1µM* | 3% | -3 | -19% | -19%
Cc1ccc(-c2cnc3n2CCCCC3)cc1 | -8% | ? | 9% | -15 | 0% | ?
Clc1cccc(Cl)c1/C=N/Nc1c(Cl)cncc1Cl | 0% | 2% | 6% | 30 | 0% | ?
COC(=O)[C@H]1[C@H](CO)[C@H]2Cn3c(cccc3=O)[C@H]2N1Cc1ccccc1F | · | · | · | 4 | · | ·
CCOC(=O)c1ccc(NC(=O)NCCOCCn2c(=O)oc3ccccc32)cc1 | · | · | 6% | -27 | · | ·
Cc1cc(OI)c(C(C)C)cc1-c1cc(C(C)C)c(OI)cc1C | ? | 6.7µM* | · | · | · | ·
C=CCN1[C@H](C)[C@H](c2ccccc2)Oc2cc(Br)ccc2S1(=O)=O | · | · | · | -32 | · | ·
CC(C)C(c1nnnn1Cc1ccco1)N1CCC(C(N)=O)CC1 (stereo unspecified) | ? | ? | 45µM* | -38 | -8% | -2%
Cc1ccc(Nc2c3c(nc4nncn24)CCC3)cc1C | · | · | -20% | -88* | · | ·
Clc1ccc(Nc2ccc(-n3ccnc3)nn2)cc1Cl | 2.6µM* | 1.9µM* | 1% | ? | -27% | -6%
